# Compound activity as filed in PubChem BioAssay.
# MEKK2wt PB1 HTS: modulators of MEK5 binding to wildtype MEKK2, primary screen, biochemical, multiplex bead flow cytometry, Alexa488-MEK5 | hit rate 1.1% among 290,000 | AID 1531, 2009 | Mitogen-activated protein kinase kinase kinase 2 (Homo sapiens), Q9Y2U5 | Alexa488-MEK5 binding to MEKK2 WT; actives lie on both sides | binding response (% of control), % at 10 µM; in the data active means binding response below about 67% or above about 130%
# DNA FID counter: compounds displacing fluorescent DNA intercalator, primary screen, artefact control for HCV NS3 helicase inhibitor project, biochemical, FID fluorescence | hit rate 0.17% among 290,000 | DNA fluorescent intercalator displacement | inhibition, % at 7.9 µM; in the data active means inhibition above about 37%;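 further: 0% = vehicle and 100% = reference compound; higher means more ethidium bromide displaced from hairpin DNA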
# MEKK2 mut-MEK5: MEK5 binding signal on mutant MEKK2 PB1, primary screen, biochemical, multiplex bead flow cytometry, Alexa488-MEK5 | Alexa488-MEK5 binding to MEKK2 mutant | percent response, % at 10 µM | hit rate 0.35% among 290,000 | AID 1530, 2009; in the data active means percent response above about 24%, passing the limit was not always enough
# MEKK3 PB1 HTS: modulators of MEKK3-MEK5 PB1 binding, primary screen, biochemical, wildtype MEKK3, multiplex bead flow cytometry, Alexa488-MEK5; bead-based flow cytometry, Alexa488-MEK5 binding to MEKK3; actives lie on both sides; 0 = blocked by unlabeled MEK5, 100 = vehicle; Mitogen-activated protein kinase kinase kinase 3 (Homo sapiens), Q99759; binding response (% of control), % at 10 µM; hit rate 1.4% among 290,000;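 active means binding response more than 3 SD above or below the average of its plate-row segment, actives on both sides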;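 further: Alexa488 bead fluorescence after subtracting the streptavidin-only scavenger bead signal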
# Target sequence (Q99759 whole entry, looked up): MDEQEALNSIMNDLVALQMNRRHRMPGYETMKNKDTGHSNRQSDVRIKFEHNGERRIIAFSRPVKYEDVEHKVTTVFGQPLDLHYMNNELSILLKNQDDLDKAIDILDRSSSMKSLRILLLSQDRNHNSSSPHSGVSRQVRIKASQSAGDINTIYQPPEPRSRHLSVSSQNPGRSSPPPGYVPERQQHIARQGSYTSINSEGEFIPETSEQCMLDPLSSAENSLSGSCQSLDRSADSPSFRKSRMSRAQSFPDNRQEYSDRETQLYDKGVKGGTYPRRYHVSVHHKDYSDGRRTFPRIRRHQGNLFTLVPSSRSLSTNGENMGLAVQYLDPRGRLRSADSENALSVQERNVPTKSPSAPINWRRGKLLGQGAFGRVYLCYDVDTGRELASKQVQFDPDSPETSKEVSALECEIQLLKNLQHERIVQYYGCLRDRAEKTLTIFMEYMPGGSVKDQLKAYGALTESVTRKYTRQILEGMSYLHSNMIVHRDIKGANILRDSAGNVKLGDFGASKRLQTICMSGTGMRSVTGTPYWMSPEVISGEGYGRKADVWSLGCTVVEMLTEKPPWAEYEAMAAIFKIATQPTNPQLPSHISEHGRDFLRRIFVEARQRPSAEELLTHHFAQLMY
# dFosB act-1: activators of delta FosB homodimer, primary screen, biochemical, fluorescence polarization, TAMRA-CDK5 oligo, single point; purified delta FosB; percent of positive-control signal above neutral wells; activation, % at 25 µM; hit rate 0.99% among 340,000; Protein FosB (Mus musculus), P13346;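 active means mean activation above about 17%, with every replicate also reaching it, limit read from the data, passing the limit was not always enough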
# dFosB act-2: activators of mouse delta FosB DNA binding, confirmation, biochemical, fluorescence polarization, TAMRA-CDK5 oligo, cherry-picked samples | shares compounds with dFosB act-1 | purified delta FosB; normalised: neutral wells 0, positive control 100 | activation, % at 24.9 µM | 2,400 tested, under 10 active;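 active means highest replicate activation at or above 34% and every replicate reaching that threshold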;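 further: higher polarization means more probe DNA bound by delta FosB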
# * marks the source's active call; other numbers are inactive results; nt = not tested or not shown. Shown are actives, neighbours in structure and some others; about 2.9% of the full set was active somewhere.
SMILES,MEKK2wt PB1 HTS,DNA FID counter,MEKK2 mut-MEK5,MEKK3 PB1 HTS,dFosB act-1,dFosB act-2
Brc1ccccc1/C=N/Nc1ccc2ccccc2n1,126,-1,15,101,-4,nt
CCN(C(=O)COC(=O)/C=C/c1cccc([N+](=O)[O-])c1)c1c(N)n(Cc2ccccc2)c(=O)[nH]c1=O,nt,nt,nt,nt,-2,nt
Cc1ccc(C)c(NC(=S)NC(NC(=O)Cc2cccc3ccccc23)C(Cl)(Cl)Cl)c1 (configuration not stated),102,-5,4,103,28*,3
CCC(=O)c1ccc(OC(=O)C2CCN(C3=NS(=O)(=O)c4ccccc43)CC2)cc1,nt,nt,nt,nt,-5,nt
Cn1c(SCC(=O)c2ccc3c(c2)NC(=O)CO3)nc2ccccc21,112,-8,0,120,39*,10
Cc1cc([N+](=O)[O-])c(C)cc1-c1ccc(/C=N/NC(=O)Cn2nnnc2N)o1,101,15,-1,104,33*,6
c1ccc(CNc2nc(-c3cccs3)nc3ccccc23)cc1,116,2,1,103,17*,2
CCOC(=O)c1c(C)[nH]c(C(=O)OC(C)C(=O)NC2CCCCC2C)c1C (configuration not stated),nt,nt,nt,nt,49*,4
Clc1cccc(CNc2nc(-c3cccnc3)nc3ccccc23)c1,106,-19,6,101,55*,2
COc1ccc(OCCC(=O)NCC23CC4CC(CC(C4)C2)C3)cc1,71,-31,-10,63,-10,nt
C=CCN1C(=O)C(Cc2cccc(Cl)c2)SC1=Nc1ccc(C(=O)O)cc1 (configuration not stated),95,-39,-3,101,-2,nt
COc1ccc(Cc2nnc(NC(=O)c3ccc(F)cc3)s2)cc1OC,105,-29,5,99,4,nt
CC(C)Cc1ccc(/C=C/C(=O)N2CCOCC2)cc1,98,-29,0,101,-2,nt
C=CCOc1ccc(C(=O)Nc2ccc3c(c2)n(C)c(=O)n3C)cc1,105,-28,6,102,-3,nt
COc1cc2nc(N(CCN(C)C)C(=O)c3ccc4ccccc4c3)sc2cc1OC,113,21,9,100,0,nt
CC(=O)Nc1ccc(S(=O)(=O)N(C)CC(=O)OCC(=O)N2CCCCCC2)cc1,112,-15,10,109,1,nt
Clc1ccc(Sc2oc(/C=N/n3cnnc3)cc2Br)cc1,91,0,2,99,-11,nt
O=C(CCC(=O)NNc1nc2ccccc2c2nc(-c3ccccc3)nn12)NCCCN1CCOCC1,89,-5,-13,100,-24,nt
CC(OC(=O)c1cc2ccccc2cc1O)C(=O)Nc1ccc(S(N)(=O)=O)cc1 (configuration not stated),104,-11,3,101,25*,0
CC(=O)Nc1ccc(NC(=O)c2ccc(COc3ccccc3Br)o2)cc1,106,-24,0,106,69*,-8
Cc1cccc(C)c1NC(=O)CNC(=O)Cn1nc(C)c(C)c(C#N)c1=O,nt,nt,nt,nt,-4,nt
COc1ccc2c(c1)c(CC(=O)Nc1ccc(C)cc1)c(C)n2C(=O)c1ccc(Cl)cc1,107,-4,14,99,21*,3
COc1ccc2cc(C)c3nnc(SCC(=O)Nc4nc(-c5ccccc5)cs4)n3c2c1,93,0,-2,99,41*,2
NC(=O)CC(NC(=O)Cc1ccc(Br)cc1)c1ccc(NCc2ccc(F)cc2)c([N+](=O)[O-])c1 (configuration not stated),99,nt,1,99,53*,8
COc1ccc(Cc2nnc(NC(=O)c3cccc(F)c3)s2)cc1OC,101,-35,-3,98,19*,2
SMILES,MEKK2wt PB1 HTS,DNA FID counter,MEKK2 mut-MEK5,MEKK3 PB1 HTS,dFosB act-1,dFosB act-2
COc1cccc(C(=O)N2CCC(CCC(=O)Nc3cccc(C)c3)CC2)c1,95,-31,1,95,-4,nt
O=C(COc1ccc(Cl)cc1Cl)Nc1c(-c2cccs2)nc2ccccn12,105,-14,3,106,119*,2
CC(C)(C)N=C1C([N+](=O)[O-])=CC=C2C1=NC1(CCCCC1)N2O,107,3,4,104,-10,nt
O=C1c2cccc3cccc(c23)C(=O)N1c1ccc2ncccc2c1,103,-18,3,97,36*,-1
COc1ccc2oc(C(=O)OCC(=O)Nc3cc(S(=O)(=O)N4CCOCC4)ccc3C)c(C)c2c1,nt,nt,nt,nt,38*,3
Cc1ccc(C)c(NC(=O)CCC(=O)NNC(=O)COc2cc(C)ccc2C)c1,97,-40,2,97,36*,-2
CN(C)CCSc1nc(N)c2c3c(sc2n1)CN(C)CC3,98,17,-7,77,25*,2
CCNC(=S)N(CCc1c(C)[nH]c2ccc(C)cc12)Cc1cccnc1,116,-18,12,106,-3,nt
O=C(COc1cccc(NC(=O)c2ccccc2)c1)c1ccccc1,93,0,-3,96,3,nt
COc1ccccc1-c1oc2ccccc2c1C#CC1(N)CCCCC1,nt,nt,nt,nt,24*,-1
CCOc1ccc(CNC(=O)C2CCN(c3nnc(C)c4c(C)n(-c5ccc(C)cc5)nc34)CC2)cc1,104,5,0,99,78*,-11
Cc1ccc(-c2noc(CCC(=O)NC3CCN(Cc4ccccc4)CC3)n2)cc1,113,11,3,104,-4,nt
O=C(CN1C(=O)NC2(CCCC2)C1=O)Nc1nc2ccccc2[nH]1,nt,nt,nt,nt,-9,nt
Cc1ccc(NC(=O)NC(=O)CN2CCCC2c2ccc3c(c2)OCCO3)cc1C (configuration not stated),nt,nt,nt,nt,-4,nt
O=C(Nc1ccc(Br)cn1)c1ccc2nccnc2c1,101,-1,15,99,43*,0
O=C(COc1ccc(Cl)cc1)Nc1ccc2oc(-c3ccncc3)nc2c1,107,-9,9,102,37*,-1
CNc1nc(N/N=C/c2ccc([N+](=O)[O-])cc2)nc(Nc2ccccc2)n1,114,-5,-1,100,41*,-9
N#Cc1c(SCC(=O)Nc2ccccc2)nsc1SCC(=O)Nc1ccccc1,97,6,-3,98,25*,0
COc1ccc2oc(C(=O)OCC(=O)Nc3ccc(NC(C)=O)cc3)c(C)c2c1,nt,nt,nt,nt,36*,-8
O=C(NC1CCCCC1)C(c1cccnc1)N(C(=O)CCl)c1cccc(Cl)c1 (configuration not stated),101,0,-1,101,9,nt
